High-throughput results (PubChem)
Compounds with a hit are over-represented: about 12% of the library has one in this group of screens.
HP1b binding inh: HP1-beta chromodomain-methylated histone interaction inhibition. P83916. Potency, µM (titrated, usually from 114 µM), usual class: inhibitors. AlphaScreen HP1-beta / biotin-H3K9me3 peptide binding. 390,000 compounds, 0.56% hits; note: nearly all actives have a fitted effect of over 70% in size
Target sequence (P83916 whole entry, looked up): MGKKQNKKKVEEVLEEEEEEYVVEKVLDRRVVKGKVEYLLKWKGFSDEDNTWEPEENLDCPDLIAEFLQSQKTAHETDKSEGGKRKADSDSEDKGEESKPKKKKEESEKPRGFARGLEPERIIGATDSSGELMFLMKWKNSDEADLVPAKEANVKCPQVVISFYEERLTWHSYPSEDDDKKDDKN
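Compound inhibition of the preformed complex between 50 nM HP1-beta and 50 nM biotinylated H3K9me3 peptide was read by AlphaScreen. Buffer was PBS pH 7.4 with 0.01% Tween-20. Incubations ran 30 min at room temperature, with 10 ug/mL donor/acceptor beads.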
L3MBTL1 block: blocks human L3MBTL1. Q9Y468. AlphaScreen L3MBTL1–H3K9me1 peptide binding. Potency, µM (top dose mostly 57.1 µM), hits mostly inhibitors. 230,000 compounds, 0.66% hits; note: nearly all actives have a fitted effect of over 60% in size
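AlphaScreen assay: L3MBTL1 (50 nM final) was preincubated 30 min at room temperature with biotinylated H3(1-15)K9me1 peptide (75 nM final), then 30 min with library compounds; streptavidin donor and nickel chelate acceptor beads (10 ug/mL final) added, 30 min dark.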
G9a inh: inhibitors of human histone lysine methyltransferase G9a | G9a H3K9 monomethylation, AlphaScreen, 2 h | Potency, µM (doses to about 102 µM), hits mostly inhibitors | Q96KQ7 | AID 504332 | 350,000 compounds, 8.8% hits; note: nearly all actives have a fitted effect of over 75% in size
Target sequence (Q96KQ7 913-1193 limits assumed): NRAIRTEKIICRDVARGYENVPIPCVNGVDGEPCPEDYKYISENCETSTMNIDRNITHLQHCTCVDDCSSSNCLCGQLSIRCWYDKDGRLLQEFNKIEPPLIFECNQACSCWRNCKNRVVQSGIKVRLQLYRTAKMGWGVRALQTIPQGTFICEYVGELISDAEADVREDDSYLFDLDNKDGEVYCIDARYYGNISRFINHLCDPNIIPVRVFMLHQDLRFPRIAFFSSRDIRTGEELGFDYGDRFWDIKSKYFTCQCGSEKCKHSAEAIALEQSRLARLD
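AlphaScreen read-out: biotin-H3K9 peptide (500 nM) methylation by 20 nM enzyme with 20 uM SAM, 2 h at room temperature after 15 min compound preincubation; anti-monomethyl H3K9 antibody plus donor/acceptor beads, 10 min dark.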
BAZ2B block: blocks human BAZ2B | AlphaScreen BAZ2B-H3K14Ac peptide displacement | Potency, µM (doses to about 114 µM), actives largely listed as inhibitors | AID 504333 | 360,000 compounds, 4.4% hits; note: nearly all actives have a fitted effect of over 60% in size
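AlphaScreen displacement: compounds (up to 110uM) incubated 30 min at room temperature with a preformed 50 nM BAZ2B/50 nM biotinylated H3K14Ac peptide complex in PBS pH 7.4 with Tween-20. Donor and acceptor beads at 10 ug/mL final added, 20 min light-protected before reading.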
Sfp PPTase inh: Sfp phosphopantetheinyl transferase inhibition; Biochemical Sfp PPTase activity, qHTS; 310,000 compounds, 3.5% hits; AID 1490; Potency, µM, actives largely listed as inhibitors; Q9F4F7;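 note: the enzyme is Sfp with the accession as filed and its product quenches rhodamine fluorescence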
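With Hepes-Na pH 7.6 buffer containing 10 mM MgCl2, Sfp (15 nM) modified BHQ-2-YbbR (12.5 uM) using rhodamine-CoA (5 uM). Two reads 30 minutes apart at 525/598 nm yielded each well's rate.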
JMJD2A Tudor inh: JMJD2A Tudor domain (human) inhibition; O75164; AlphaScreen JMJD2A-Tudor / H3K4me3 peptide binding; Potency, µM (top dose mostly 114 µM), usual class: inhibitors; 390,000 compounds, 4.4% hits; AID 504339; note: nearly all actives have a fitted effect of over 50% in size
Numbers stand for hits; 0 = inactive; ? = inconclusive; - = no result shown; ! = a repeat was not active; [ ] = another dose, or the depositor's remark. Calls come from the whole dose curve; as a rule, active = well fitted curve in the direction sought with a large enough effect; inconclusive = small, poorly fitted or top-dose-only effect, or another doubt; inactive = no such curve, though single readings can be large; an effect the other way counts as inactive or inconclusive.

SMILES	HP1b binding inh	L3MBTL1 block	G9a inh	BAZ2B block	Sfp PPTase inh	JMJD2A Tudor inh
COc1cc(/C=C2/C(=O)NN(c3cccc(F)c3)C2=O)ccc1OC(=O)c1ccco1	0	0	28µM	?	56µM	0
COc1ccc(C2N(c3cc(C)on3)C(=O)C3CCCN32)cc1OC (stereo unspecified)	0	0	?	?	0	20µM
O=C(CCN1CCOCC1)NNC(=S)NC(=O)c1ccc(Br)cc1	0	0	7.94µM	0	0	?
O=[N+]([O-])c1ccc(N2CCN(c3ccccc3O)CC2)c(Cl)c1	?	0	?	?	0	0
Cc1ccccc1-c1nc(CS(=O)CC(=O)NC(C)CCc2ccccc2)c(C)o1 (stereo unspecified)	0	-	71µM	?	0	0
CC(=O)OC[C@H]1O[C@@H](O/N=C(\C)CCN2CCCc3nc(C)c(C)cc32)[C@H](OC(C)=O)[C@@H](OC(C)=O)[C@H]1OC(C)=O	-	-	-	-	0	-
COc1ccc(C2C(C(C)=O)=C(O)C(=O)N2CCc2ccccc2)c(OC)c1 (stereo unspecified)	0	-	?	?	0	32µM
O=C(COc1cccc(Cl)c1)Nc1ccc(N2CCOCC2)cc1	0	-	79.4µM	0	0	0
CCOC(=O)c1ccccc1NC(=O)Cn1c(=O)n(CCCC(=O)NCc2ccc3c(c2)OCO3)c(=O)c2ccccc21	0	-	0	0	-	0
O=C(CCNS(=O)(=O)c1ccc(Br)s1)Nc1ccc(Br)cc1	0	-	0	0	-	0
O=C1N/C(=N/O)S/C1=C/c1cccc([N+](=O)[O-])c1	0	-	0	-	0	0
COc1ccc(CNC(=O)Cc2ccc(NC(=O)N3CCSc4ncccc43)cc2)cc1OC	0	-	0	0	-	0
CCn1c(=O)c(=O)n(CC)c2cc(N3CCCCC3)c(NC(=O)c3ccccc3OC)cc21	0	-	0	0	-	0
O=C(c1ccc(S(=O)(=O)N2CCCCCC2)cc1)N1CCN(c2ccccc2)CC1	0	-	0	0	0	79.4µM
COCCNC(=S)NNc1ccccc1[N+](=O)[O-]	?	-	?	50µM	10µM	?
CCc1ccc2oc(C(=O)NCCc3ccc(OC)c(OC)c3)cc(=O)c2c1	0	-	0	0	-	0
COc1ccc(N2C(=O)C3C(C2=O)C3(c2ccccc2)c2ccccc2)cc1 (stereo unspecified)	0	0	0	0	0	0
COc1ccccc1NC(=O)c1cc([N+](=O)[O-])ccc1N1CCOCC1	0	-	0	0	0	0
O=C(Nc1ccc(N2CCOCC2)cc1)C1(c2ccc(Cl)cc2)CCC1	0	0	45µM	?	0	0
COc1ccc(NC(=O)N2c3ccc(OC)cc3C(C)=CC2(C)C)cc1	0	0	50µM	45µM	20µM	56µM
Cc1[nH]c2ccc(C(=O)OC(C)C(=O)N(C)C3CCCCC3)cc2c1C (stereo unspecified)	?	0	45µM	56µM	-	?
CCC12CN3CC(CC)(CN(C1)C3c1c[nH]c3ccccc13)C2=O (stereo unspecified)	0	-	0	?	-	0
O=C(Cc1ccc(S(=O)(=O)N2CCOCC2)s1)Nc1cc(C(F)(F)F)ccc1N1CCCC1	0	0	50µM	0	-	?
CC(NC(=O)/C=C/c1ccco1)c1nc2ccccc2n1Cc1cccc(Cl)c1 (stereo unspecified)	0	0	?	0	28.2µM	0
O=C(CSc1ccc(-c2ccccc2)nn1)c1ccccc1	0	0	?	0	0	0
SMILES	HP1b binding inh	L3MBTL1 block	G9a inh	BAZ2B block	Sfp PPTase inh	JMJD2A Tudor inh
O=c1c2c(-c3ccco3)csc2nc(SCc2cn3cccnc3n2)n1-c1ccccc1	0	0	?	0	18µM	0[11.4 µM]
COc1cccc(NC(=O)c2nnn(CC(=O)Nc3cc(C)cc(C)c3)c2N)c1	0	-	0	0	0	28µM
CCNc1nc(NCC)n2c(SCc3ccc(F)cc3)nnc2n1	0	0[11.4 µM]	10µM	0	0	0
COC(=O)C1CSc2[nH]c(=O)sc2C1c1ccc(O)c(OC)c1 (stereo unspecified)	0	-	14µM	0	56µM	0
CCN1CCN(CCOCCOc2ccccc2)CC1	?	0	-	79µM	50µM	18µM
CCc1ccc(S(=O)(=O)/N=C2\C=C(Nc3ccc(C(=O)O)cc3)C(=O)c3ccccc32)cc1	?	-	8.9µM	7.9µM	0	28µM
Oc1ccc(NC(=S)Nc2ccc(O)cc2)cc1	0	?	50.1µM	0	44.7µM	0
CCOC(=O)C(Cc1ccccc1)C(=O)Nc1cccc(C)c1 (stereo unspecified)	0	0	0	0	0	0
Cc1cc(C)c(S(=O)(=O)N2CCN(C(=O)CCn3nc(C)c(C)c3C)CC2)c(C)c1	0	-	0	0	0	0
Cc1ccc(-c2csc(NC(=S)NC(=O)c3ccco3)n2)cc1	0	0	0	0	0	0
O=C(O)/C=C\C(=O)Nc1ccc(N2CCN(c3ccc(Cl)cc3)CC2)cc1	0	?	10µM	?	0	0
CCN(CC)c1ccc(NC(=O)c2cccnc2)cc1	0	-	10µM	?	0	0
COc1cc(C=O)cc(Cl)c1OC(=O)N1CCOCC1	0	-	0	0	0	0
COCC(CN1CCN(C2=NS(=O)(=O)c3ccccc32)CC1)OC(=O)c1ccc(OC)cc1 (stereo unspecified)	0	-	0	0	0	0
CCN1C(=O)/C(=C2\SC(=S)N(c3c(C)n(C)n(-c4ccccc4)c3=O)C2=O)c2ccccc21	0	0	?	0	0	0
CC(=O)N1N=C(c2ccco2)CC1c1ccco1 (stereo unspecified)	0	0	0	0	0	0
Cc1ccc(CN2CCN(/N=C/c3ccc(O)c(O)c3)CC2)cc1	20µM	?	-	50.1µM	0	22.4µM
CN(C)CCCNc1ncnc2sc(-c3ccccc3)cc12	?	-	?	56.2µM	56.2µM	5.62µM
CC(=O)Nc1ccc(S(=O)(=O)N2CCC(C(=O)O)(c3ccccc3)CC2)cc1	0	0[2.29 µM]	0[0.501 µM]	0	0	0
COc1cccc(CNc2nc3ccccc3n2C(C)C)c1O	0	0	-	0	0	0
O=S(=O)(c1ccccc1)C(/C=N\O)/C=C/c1ccccc1 (stereo unspecified)	0	0	7.94µM	0	50.1µM	?
CC(C)CN(C(=O)COC(=O)CCC(=O)c1ccc(F)cc1)c1c(N)n(Cc2ccccc2)c(=O)[nH]c1=O	0	0	0[0.501 µM]	0	-	0
CCOC(=O)C1CCN(C2=NC(=O)/C(=C/c3ccc(O)cc3)S2)CC1	0	-	39.8µM	0	?	0
